This is part of a sample that, as a whole, favours compounds with a hit. Of some 79,000 tested, about 15% had one in any assay. Values without a mark were called inactive. Active and inactive are the calls of the source. Cut-off read from the data, not from the text of the source: active = growth inhibition above about 70%; inactive = the rest.

Experiment [1] is described as follows: NCI Yeast Anticancer Drug Screen. Data for the rad50 strain (AID 155).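 Note: 0% = growth of vehicle-only cultures of the same strain.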 Conditions: S. cerevisiae rad50 strain growth inhibition, hits give high values. The procedure, abridged:
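Compounds were tested on a yeast strain with an engineered DNA damage repair alteration; the reported value is growth inhibition normalised to vehicle treatment.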

Experiment [2] in a line: NCI Yeast Anticancer Drug Screen. Data for the mec2-1 strain (AID 157). Conditions: S. cerevisiae mec2-1 strain, hits give high values. In a few lines: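 Strain: mec2-1 (DNA repair/cell cycle alteration). Compound exposure, then growth measured; inhibition expressed relative to vehicle.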
Experiment [3] in a line: NCI Yeast Anticancer Drug Screen. Data for the sgs1 mgt1 strain (AID 161).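 Note: 0% = growth of cultures given vehicle only.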 The following applies: S. cerevisiae sgs1 mgt1 strain, hits give high values. The procedure, abridged: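 Genetically altered yeast, compound exposure, growth inhibition relative to vehicle.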
Experiment [4] in a line: NCI Yeast Anticancer Drug Screen. Data for the cln2 rad14 strain (AID 165).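 Note: 0% = growth equal to vehicle treated cultures.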 Conditions: S. cerevisiae cln2 rad14 strain, hits give high values. In a few lines:
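Compounds are applied to the cln2 rad14 yeast strain, and growth is then compared with that of vehicle-treated cultures to give inhibition.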

The nature of experiment [5]: NCI Yeast Anticancer Drug Screen. Data for the bub3 strain (AID 167). The following applies: S. cerevisiae bub3 mutant strain, hits give high values. In a few lines: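 Growth of a checkpoint-deficient yeast mutant is measured after compound exposure. Values represent inhibition relative to vehicle.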
Experiment [6] in a line: NCI Yeast Anticancer Drug Screen. Data for the mlh1 rad18 strain (AID 175). Conditions: S. cerevisiae mlh1 rad18 strain growth inhibition, hits give high values. The procedure, abridged: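 Read-out is yeast growth inhibition, calculated against vehicle-only controls. The compound was applied to a strain engineered with DNA damage repair alterations.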
The mark [7] stands for this setting: at 5.0 µM (retest, dose inferred, filed as 0.5).
[8] abbreviates: at 50.0 µM (retest, dose inferred, filed as 5.0).

Regarding `O=C1c2ccccc2-c2nnc3c(c21)Cc1ccccc1C3`, the growth inhibition is -4% in experiment [1] (setting [7]); 38% in experiment [1] (setting [8]); 50.9% in experiment [1] (at 50.0 µM); -21% in experiment [2] (setting [7]); 16% in experiment [2] (setting [8]); 43% in experiment [2] (at 50.0 µM). Moreover, the growth inhibition in experiment [3] (setting [7]) was -7%; in experiment [3] (setting [8]), 1%; in experiment [3] (at 50.0 µM), 17.1%; in experiment [4] (setting [7]) it was -8%; in experiment [4] (setting [8]), 27%; in experiment [4] (at 50.0 µM), 40.5%. For the same compound, the growth inhibition is 9% in experiment [5] (setting [7]); 26% in experiment [5] (setting [8]); 67.5% in experiment [5] (at 50.0 µM); -6% in experiment [6] (setting [7]); 37% in experiment [6] (setting [8]); 71% (active) in experiment [6] (at 50.0 µM).
For `Cc1ccc(S(=O)(=O)NCCCOS(=O)(=O)c2ccc(C)cc2)cc1`, the growth inhibition in experiment [1] (setting [7]) was 20%; in experiment [1] (setting [8]), 46%; in experiment [1] (at 50.0 µM), 22.8%; in experiment [2] (setting [7]), 16%; in experiment [2] (setting [8]), 33%; in experiment [2] (at 50.0 µM), 0.15%. In addition, the growth inhibition in experiment [3] (setting [7]) was 34%; in experiment [3] (setting [8]) it was 65%; in experiment [3] (at 50.0 µM), 28.9%; in experiment [4] (setting [7]), 34%; in experiment [4] (setting [8]), 63%; in experiment [4] (at 50.0 µM) it was 29.9%. Further, the growth inhibition in experiment [5] (setting [7]) was 37%; in experiment [5] (setting [8]), 66%; in experiment [5] (at 50.0 µM), 29.4%; in experiment [6] (setting [7]), 15%; in experiment [6] (setting [8]) it was 53%; in experiment [6] (at 50.0 µM), 45.9%.
Regarding `Cc1nn(C(=S)S)c(C)c1N=Nc1cccc(F)c1`, the growth inhibition in experiment [1] (setting [7]) is 15%; in experiment [1] (setting [8]) it was 29%; in experiment [1] (at 50.0 µM) it was 88.2% (active); in experiment [2] (setting [7]) it was -1%; in experiment [2] (setting [8]), 18%; in experiment [2] (at 50.0 µM), 46.1%. Further, the growth inhibition in experiment [3] (setting [7]) is 5%; in experiment [3] (setting [8]), -1%; in experiment [3] (at 50.0 µM), 88.6% (active); in experiment [4] (setting [7]) it was 1%; in experiment [4] (setting [8]) it was 5%; in experiment [4] (at 50.0 µM) it was 24.4%. Also, the growth inhibition in experiment [5] (setting [7]) is -1%; in experiment [5] (setting [8]), 7%; in experiment [5] (at 50.0 µM), 72.5% (active); in experiment [6] (setting [7]) it was -1%; in experiment [6] (setting [8]), 21%; in experiment [6] (at 50.0 µM) it was 90% (active).
On to `CCOC(CC)C(O)(c1ccc(N(C)C)cc1)c1ccc(N(C)C)cc1` (stereo not given), for which the growth inhibition was -2% in experiment [1] (setting [7]); 94% (active) in experiment [1] (setting [8]); 98.3% (active) in experiment [1] (at 50.0 µM); -1% in experiment [2] (setting [7]); 69% in experiment [2] (setting [8]); 98.2% (active) in experiment [2] (at 50.0 µM). The growth inhibition in experiment [3] (setting [7]) is 0%; in experiment [3] (setting [8]), 95% (active); in experiment [3] (at 50.0 µM), 98.6% (active); in experiment [4] (setting [7]), -3%; in experiment [4] (setting [8]), 63%; in experiment [4] (at 50.0 µM) it was 97.5% (active). The growth inhibition in experiment [5] (setting [7]) is 4%; in experiment [5] (setting [8]), 88% (active); in experiment [5] (at 50.0 µM), 98.7% (active); in experiment [6] (setting [7]), 1%; in experiment [6] (setting [8]), 98% (active); in experiment [6] (at 50.0 µM) it was 98.2% (active).
In the case of `Cc1ccc(NC(=O)CSC(N)=O)cc1C`, the growth inhibition in experiment [1] (setting [7]) was 4%; in experiment [1] (setting [8]), 22%; in experiment [1] (at 50.0 µM) it was 81.5% (active); in experiment [2] (setting [7]), 1%; in experiment [2] (setting [8]) it was 40%; in experiment [2] (at 50.0 µM), 70.1% (active). Moreover, the growth inhibition was 1% in experiment [3] (setting [7]); 30% in experiment [3] (setting [8]); 87.3% (active) in experiment [3] (at 50.0 µM); 1% in experiment [4] (setting [7]); 9% in experiment [4] (setting [8]); 58.5% in experiment [4] (at 50.0 µM). The growth inhibition in experiment [5] (setting [7]) is 5%; in experiment [5] (setting [8]) it was 69%; in experiment [5] (at 50.0 µM) it was 86.2% (active); in experiment [6] (setting [7]) it was 8%; in experiment [6] (setting [8]), 20%; in experiment [6] (at 50.0 µM) it was 72% (active).
Take `c1ccc2c(c1)oc1cc3ccncc3cc12`: the growth inhibition is 43% in experiment [1] (setting [7]); 96% (active) in experiment [1] (setting [8]); 96.8% (active) in experiment [1] (at 50.0 µM); 11% in experiment [2] (setting [7]); 86% (active) in experiment [2] (setting [8]); 86.3% (active) in experiment [2] (at 50.0 µM). The growth inhibition was 3% in experiment [3] (setting [7]); 83% (active) in experiment [3] (setting [8]); 94.8% (active) in experiment [3] (at 50.0 µM); 9% in experiment [4] (setting [7]); 89% (active) in experiment [4] (setting [8]); 92% (active) in experiment [4] (at 50.0 µM). The growth inhibition was 24% in experiment [5] (setting [7]); 94% (active) in experiment [5] (setting [8]); 96% (active) in experiment [5] (at 50.0 µM); 14% in experiment [6] (setting [7]); 92% (active) in experiment [6] (setting [8]); 95.2% (active) in experiment [6] (at 50.0 µM).
As for `CN1CCN(CCCCN2c3ccccc3Sc3ccc(C(=O)c4ccccc4)cc32)CC1`, the growth inhibition in experiment [1] (setting [7]) is 25%; in experiment [1] (setting [8]), 27%; in experiment [1] (at 50.0 µM), 75.6% (active); in experiment [2] (setting [7]), 26%; in experiment [2] (setting [8]), 34%; in experiment [2] (at 50.0 µM), 22.8%. The growth inhibition is 27% in experiment [3] (setting [7]); 2% in experiment [3] (setting [8]); 87.2% (active) in experiment [3] (at 50.0 µM); 30% in experiment [4] (setting [7]); 18% in experiment [4] (setting [8]); -9.8% in experiment [4] (at 50.0 µM). In addition, the growth inhibition is 36% in experiment [5] (setting [7]); 25% in experiment [5] (setting [8]); 22% in experiment [5] (at 50.0 µM); 32% in experiment [6] (setting [7]); 37% in experiment [6] (setting [8]); 60.2% in experiment [6] (at 50.0 µM).
Turning to `Cc1cccc(/C=N/Nc2ccccn2)n1`, the growth inhibition in experiment [1] (setting [7]) was 22%; in experiment [1] (setting [8]), 27%; in experiment [1] (at 50.0 µM), 83% (active); in experiment [2] (setting [7]), 17%; in experiment [2] (setting [8]), 37%; in experiment [2] (at 50.0 µM), 78.8% (active). For the same compound, the growth inhibition in experiment [3] (setting [7]) is 20%; in experiment [3] (setting [8]), 38%; in experiment [3] (at 50.0 µM), 37.1%; in experiment [4] (setting [7]) it was 17%; in experiment [4] (setting [8]) it was 37%; in experiment [4] (at 50.0 µM), 23.8%. The growth inhibition in experiment [5] (setting [7]) is 15%; in experiment [5] (setting [8]), 41%; in experiment [5] (at 50.0 µM), 37.6%; in experiment [6] (setting [7]), 21%; in experiment [6] (setting [8]), 42%; in experiment [6] (at 50.0 µM) it was 87.6% (active).
With `COc1ccc2c(c1)C(O)=C(CC=C(C)C)C(=O)C2=O`, the growth inhibition in experiment [1] (setting [7]) was -2%; in experiment [1] (setting [8]) it was 16%; in experiment [1] (at 50.0 µM), 26.8%; in experiment [2] (setting [7]), 22%; in experiment [2] (setting [8]), 46%; in experiment [2] (at 50.0 µM), 35%. The growth inhibition in experiment [3] (setting [7]) is 27%; in experiment [3] (setting [8]), 61%; in experiment [3] (at 50.0 µM) it was 20.2%; in experiment [4] (setting [7]) it was 7%; in experiment [4] (setting [8]) it was 1%; in experiment [4] (at 50.0 µM) it was 46.3%. Moreover, the growth inhibition is 8% in experiment [5] (setting [7]); 23% in experiment [5] (setting [8]); 4.1% in experiment [5] (at 50.0 µM); 35% in experiment [6] (setting [7]); 79% (active) in experiment [6] (setting [8]); 41.4% in experiment [6] (at 50.0 µM).
`CC(=O)OCC1CC2OC2CC1C` (stereo not given): the growth inhibition was 1% in experiment [1] (setting [7]); 2% in experiment [1] (setting [8]); 70.1% (active) in experiment [1] (at 50.0 µM); 6% in experiment [2] (setting [7]); -5% in experiment [2] (setting [8]); 50.1% in experiment [2] (at 50.0 µM). Besides, the growth inhibition is 15% in experiment [3] (setting [7]); 7% in experiment [3] (setting [8]); 70.4% (active) in experiment [3] (at 50.0 µM); 34% in experiment [4] (setting [7]); 9% in experiment [4] (setting [8]); 68.1% in experiment [4] (at 50.0 µM). The growth inhibition in experiment [5] (setting [7]) was 27%; in experiment [5] (setting [8]), 19%; in experiment [5] (at 50.0 µM), 75% (active); in experiment [6] (setting [7]), -12%; in experiment [6] (setting [8]), -26%; in experiment [6] (at 50.0 µM), 63%.
